Test results published in PubChem BioAssay (Tox21).
Results filed as inconclusive are left out. A number with no mark means an inactive call. The source made the active and inactive calls. Calls come from the whole dose curve; as a rule, active = well fitted activation curve with a large enough effect in the repeat runs; inconclusive = weak or mixed curves; inactive = flat fitted curve, though single readings scatter.

Assay: A CellTox Green Cytotoxicity Assay to monitor cytotoxicity in HEK293 cells - 24 hour (AID 1224875); note: nearly all actives have a fitted effect of over 45% in size
Conditions: CellTox Green fluorescence, stronger effect = higher value; series mostly up to 76.8 µM
Description: National Center for Advancing Translational Sciences [NCATS]
NIH Chemical Genomics Center [NCGC]
U.S. Environmental Protection Agency [EPA]
National Institutes of Environmental Health Sciences [NIEHS]
National Toxicology Program [NTP]
Cell-based models are critical for drug discovery. Determining the natural cytotoxic effects resulting from test compounds is an essential research activity. A CellTox Green Cytotoxicity Assay to monitor cytotoxicity in real time of continues cell culture during 40 hours of the compound treatment was used to screen Tox21 10K library compounds in Hek293 cells. CellTox Green Cytotoxicity Assay is a nonlytic, homogeneous, biofluorescent method to measure cytotoxicity in cell culture after experimental manipulation. The assay system uses a proprietary asymmetric cyanine dye that is excluded from viable cells but preferentially stains the dead cell's DNA. […] Viable cells produce no appreciable increases in fluorescence. Therefore, the fluorescence signal produced by the binding interaction with dead cell DNA is proportional to cytotoxicity.
The mixture of Hek293 cell suspension and reagents were dispensed at 600cells/6 ul/well in 1536-well tissue culture treated black solid bottom plates using a Multidrop dispenser. After the assay plates were incubated at a 37 C/5% CO2 incubator for 5 hours, 23 nL of compounds dissolved in DMSO, positive and negative controls was transferred to the assay plate by a pintool work station. The plates were incubated at 37 C for 40 hours. The fluorescence intensity were measured at 0h, 8h, 16h, 24h, 32h and 40h time points using ViewLux plate reader during compound treatment.
% is set by controls: 0 for no effect and ±100 for the full control effect.

| SMILES | outcome | activity change |
| --- | --- | --- |
| CCCCOC(=O)c1ccccc1 | inactive |  |
| CCCCCCCCC(=O)Cl | inactive |  |
| CC(C)=O | inactive |  |
| N[C@@H](CCC(=O)N[C@@H](CS)C(=O)NCC(=O)O)C(=O)O |  | 1.6% [at 15.8 µM] |
| COc1cc(C(=S)N2CCOCC2)cc(OC)c1OC | inactive |  |
| CCCC/C=C\CCCCCCCCCC=O | inactive |  |
| Cc1ccsc1/C=C/C1=NCCCN1C | inactive |  |
| CCC(C)(CCC(C)C)C(=O)O (stereo not given) | inactive |  |
| COc1ccc(Br)c(C)c1 | inactive |  |
| O=C(O)CCSSCCC(=O)O | inactive |  |
| COc1ccc2c(c1)C(=O)N(CCc1ccc(S(=O)(=O)NC(=O)NC3CCCCC3)cc1)C(=O)C2(C)C | inactive |  |
| CC(C)=CCOC(=O)c1ccccc1 | inactive |  |
| O=C1CC(c2ccc(Cl)cc2)CC(=O)N1 | inactive |  |
| COc1cc(N)ccc1C | inactive |  |
| O=C(c1ccc(O)cc1)c1ccc(O)c(O)c1O | inactive |  |
| Cc1[nH]cnc1-c1ccc(Cl)cc1 | inactive |  |
| CC[C@H](C)C(=O)O[C@H]1C[C@H](O)C=C2C=C[C@H](C)[C@H](CC[C@@H](O)C[C@@H](O)CC(=O)O)[C@H]21 | inactive |  |
| c1ccc2c(c1)ccc1c3ccccc3ccc21 | inactive |  |
| CN(CCOc1ccc(NS(C)(=O)=O)cc1)CCc1ccc(NS(C)(=O)=O)cc1 | inactive |  |
| CCCCCOC(=O)CCC | inactive |  |

| SMILES | outcome | activity change |
| --- | --- | --- |
| Nc1ccc([N+](=O)[O-])c(N)c1 | inactive |  |
| COc1ccc(-c2cc(=O)c3c(O)cc(O[C@@H]4O[C@H](CO[C@@H]5O[C@@H](C)[C@H](O)[C@@H](O)[C@H]5O)[C@@H](O)[C@H](O)[C@H]4O)cc3o2)cc1O | inactive |  |
| CC(=C(CCOC(=O)C(C)C)SSC(CCOC(=O)C(C)C)=C(C)N(C=O)Cc1cnc(C)nc1N)N(C=O)Cc1cnc(C)nc1N | inactive |  |
| CC(C)(C)OC(=O)c1ccc(O)cc1 | inactive |  |
| O=C1c2ccccc2C(=O)N1CCl | inactive |  |
| C[Si](C)=O |  | 9.97% [at 6.97 µM] |
| N[C@@H](CCC(=O)Nc1ccc([N+](=O)[O-])cc1)C(=O)O | inactive |  |
| O=C(O)c1cc(Cl)cc([N+](=O)[O-])c1Cl | inactive |  |
| CC(=O)Nc1ccc(S(=O)(=O)Cl)cc1 | inactive |  |
| CC(C)C(=O)OCCc1ccccc1 | inactive |  |
| CN1C(C)(C)CCCC1(C)C | inactive |  |
| Nc1ccc2cc(S(=O)(=O)O)cc(O)c2c1 | inactive |  |
| O=C(O)Cc1ccc(Cl)cc1Cl | inactive |  |
| OCCN(CCO)c1cccc(Cl)c1 | inactive |  |
| CC(C)NCC(O)COc1ccc(COCCOC(C)C)cc1 (stereo not given) | inactive |  |
| O=Cc1ccc(Cl)c(Cl)c1 | inactive |  |
| C[C@@H](O)[C@H]1C(=O)N2C(C(=O)O)=C(SCCN=CN)C[C@H]12 | inactive |  |
| CC(C(=O)O)c1ccc2c(c1)CC(=O)c1ccccc1S2 (stereo not given) | inactive |  |
| ClCCCl | inactive |  |
| O=C(CCN1CCN(CCO)CC1)N1c2ccccc2Sc2ccc(C(F)(F)F)cc21 | inactive |  |
